From PubChem BioAssay AID449762 (Southern Research Specialized Biocontainment Screening …, 2010)
The campaign covered roughly 330,000 compounds. About 1,900 (0.58%) were called active. Another 4% or so got no clear call; they are omitted. Rule as the data show it: inconclusive = inhibition above about 70% without an active follow-up result; inactive = below that. Not all results are given here. Measured potencies and affinities stand elsewhere.

assay: M. tuberculosis growth inhibition, HTS (AID 449762);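 also: bacterial growth assessed after seven days of incubation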; details: M. tuberculosis H37Rv growth inhibition, 7H9 media; at 25 µM; stronger effect = higher value

Row | SMILES | inhibition
1 | Cc1c(C(=O)N2CCN(c3ccccn3)CC2)cccc1[N+](=O)[O-] | 3.8% (inactive)
2 | O=C(NNS(=O)(=O)c1ccccc1[N+](=O)[O-])c1ccc(O)cc1 | 13.9% (inactive)
3 | COC(=O)[C@]1(Cc2ccccc2)N[C@H](CN(C)C(=O)c2ccc(C)cc2)[C@@H]2C(=O)N(C)C(=O)[C@@H]21 | 2.73% (inactive)
4 | CCC1(C)N=C(c2ccc3c(c2)OCO3)CC(c2ccccc2O)N1 (configuration not stated) | -5.31% (inactive)
5 | CCOc1ccccc1C1N=C(c2ccc(OC)cc2)CC(c2ccccc2O)N1 (configuration not stated) | 13% (inactive)
6 | COc1cccc2cc(C(=O)N3CCCCC3C)c(=O)oc12 (configuration not stated) | -7.25% (inactive)
7 | COC(=O)c1c(N)n(CCCN2CCOCC2)c2nc3ccccc3nc12 | 4.91% (inactive)
8 | COCCOC(=O)c1c(N)n(CCCN2CCOCC2)c2nc3ccccc3nc12 | 0.66% (inactive)
9 | Cc1[nH]c2ccccc2c1/C=N/NC(=O)CNC(=O)c1ccco1 | 1.49% (inactive)
10 | COCCn1c(=S)[nH]c2cc(C(=O)N3CCc4ccccc4C3)ccc2c1=O | 5.9% (inactive)
11 | CC[C@H](C)[C@H](NC(N)=O)C(=O)NCCc1ccc(Cl)cc1Cl | -2.03% (inactive)
12 | Cc1ccc(CNc2ccc3nnc(-c4ccccc4)n3n2)cc1 | -2.25% (inactive)
13 | Clc1ccc(CNc2ccc3nnc(-c4ccccc4)n3n2)cc1 | -9.56% (inactive)
14 | Cc1cc(C)n(CCOC(=O)C2C(C=C(Cl)Cl)C2(C)C)n1 (configuration not stated) | 6.12% (inactive)
15 | CN(C)[C@@H]1C(=O)C(C(N)=O)=C(O)[C@@]2(O)C(=O)C3=C(O)c4c(O)cccc4[C@@](C)(O)[C@H]3C[C@@H]12 | 22.5% (inactive)
16 | C=C1c2cccc(O)c2C(O)=C2C(=O)[C@]3(O)C(O)=C(C(N)=O)C(=O)[C@@H](N(C)C)[C@@H]3[C@@H](O)[C@H]12 | 69.5% (inactive)
17 | CN(C)[C@@H]1C(=O)C(C(N)=O)=C(O)[C@@]2(O)C(=O)C3=C(O)c4c(O)cccc4[C@@](C)(O)[C@H]3[C@H](O)[C@@H]12 | 31.9% (inactive)
18 | CSC(=NC#N)N1CCN(c2c(C)cccc2C)CC1 | -2.97% (inactive)
19 | CC(C)CCNC(=O)C1CC(c2cccc(F)c2)=NO1 (configuration not stated) | -4.76% (inactive)
20 | O=C(NC1CCCC1)C1CCCN1S(=O)(=O)c1cccc2cccnc12 (configuration not stated) | -5.92% (inactive)
21 | CC1CCCC(NC(=O)C2CCN(C(=O)Nc3ccccc3)CC2)C1C (configuration not stated) | -2.53% (inactive)
22 | CCC(C)[C@H](NC(=O)[C@H](Cc1ccccc1)n1c(=O)[nH]c2ccccc2c1=O)C(=O)N1CCC(C(=O)O)CC1 (some centres not stated) | -6.06% (inactive)

Row | SMILES | inhibition
23 | CCOc1ccc(C(C)=O)cc1COC(=O)c1cnc(Cl)c(Cl)c1 | -3.39% (inactive)
24 | COc1ccc(N2CCN(C(=O)C(C)(C)Oc3ccc(Cl)cc3)CC2)cc1 | 2.08% (inactive)
25 | O=C(OCC(=O)N1CCCC1)c1cnc(Cl)c(Cl)c1 | 2.91% (inactive)
26 | O=C(COC(=O)c1cnc(Cl)c(Cl)c1)c1ccc(F)cc1 | 2.14% (inactive)
27 | O=C(OCC(=O)N1CCOCC1)c1cnc(Cl)c(Cl)c1 | -0.51% (inactive)
28 | CC(C)(Oc1ccc(Cl)cc1)C(=O)OCC(=O)N1CCCC1 | -3.13% (inactive)
29 | O=c1[nH]cc(S(=O)(=O)Nc2ccc3c(c2)OCO3)c(=O)[nH]1 | 7.53% (inactive)
30 | COc1ccc2nc(N3C(=O)C(O)=C(C(=O)c4ccco4)C3c3ccccc3OC)sc2c1 (configuration not stated) | 0.62% (inactive)
31 | COc1cccc(C2CC(c3ccccc3OC)n3ncnc3N2)c1 (configuration not stated) | -5.17% (inactive)
32 | CC(=O)N/C(=C\c1ccccc1)C(=O)NC(C)C(=O)O (configuration not stated) | -2.83% (inactive)
33 | O=C(COC(=O)c1cc2ccccc2cc1O)Nc1cccnc1Cl | -17% (inactive)
34 | C=CCNC(=O)N1CCc2[nH]c3ccc(F)cc3c2C1 | -1.16% (inactive)
35 | CC(OC(=O)Cc1n[nH]c(=O)c2ccccc12)C(=O)Nc1ccc(F)cc1Cl (configuration not stated) | -10.4% (inactive)
36 | Cn1c(C(=O)N(Cc2ccccc2)Cc2ccccn2)cc2sccc21 | -2.09% (inactive)
37 | Cc1cccc(C(=O)OCC(=O)Nc2ccccc2C(=O)NC2CC2)c1 | -11.3% (inactive)
38 | Cn1c(SCC(=O)c2ccc3c(c2)OCCO3)nnc1C(F)(F)F | -5.9% (inactive)
39 | O=C(/C=C/c1c(F)cccc1Cl)c1ccc(O)cc1 | -0.9% (inactive)
40 | O=C(/C=C/c1ccc[nH]1)c1ccc(F)cc1 | 2.02% (inactive)
41 | Cc1cc(C)n2c(Br)c(CSc3nc4ccccc4s3)nc2n1 | -0.87% (inactive)
42 | CC(NC(=O)CSC(=S)N1CCCC1)c1ccc(S(N)(=O)=O)cc1 (configuration not stated) | -7.22% (inactive)
43 | Cc1cc(/C=N/NC(=O)c2cccs2)c(C)n1-c1cnccn1 | 11.2% (inactive)
44 | Cc1cc(/C=N/NC(=O)c2cccs2)c(C)n1-c1ccccc1 | 3.6% (inactive)

Row | SMILES | inhibition
45 | Cc1ccc(C)c(OCC(=O)NNC(=O)CCN2CCN(c3ccccc3)CC2)c1 | 7.6% (inactive)
46 | COc1cccc(NC(=O)CSc2nnc(-c3cc(C)[nH]n3)n2N)c1 | 7.87% (inactive)
47 | CCc1cc2c(=O)c(-c3cnn(-c4ccccc4)c3)c(C(F)(F)F)oc2c(CN(C)C)c1O | 5.42% (inactive)
48 | CCc1cc2c(=O)c(-c3nc4ccccc4n3C)c(C)oc2c(CN2CCCCC2)c1O | -5.94% (inactive)
49 | CC1CN(C(=O)CCC(=O)N2CCN(c3cccc(C(F)(F)F)c3)CC2)c2ccccc2O1 (configuration not stated) | 9.11% (inactive)
50 | COc1ccccc1NC(=O)N(Cc1ccccc1)C1=NCC(C)S1 (configuration not stated) | 6.61% (inactive)
51 | OC(CNCC1CCCO1)COc1ccc(OCC(O)CNCC2CCCO2)cc1 (configuration not stated) | 5.75% (inactive)
52 | CCOC(=O)c1c(C)n(C)c2ccc(OCC(O)CNCCc3ccccc3)cc12 (configuration not stated) | 15.2% (inactive)
53 | COc1ccc(N2CCN(C(=O)c3sc4ncn(CC(=O)N5CCCCC5C)c(=O)c4c3C)CC2)cc1 (configuration not stated) | -4.52% (inactive)
54 | O=C(CSc1nn(-c2ccc(Cl)cc2)c(=S)s1)NCC1CCCO1 (configuration not stated) | 69.3% (inactive)
55 | O=C(CSc1nc(-c2ccc(F)cc2)cs1)NCC1CCCO1 (configuration not stated) | -0.07% (inactive)
56 | CCCCCCCCCCSc1n[nH]c(NC(C)=O)n1 | 4.39% (inactive)
57 | COc1ccc(OC)c(-c2csc(NC(=O)COC(=O)C3(C)CC3(Cl)Cl)n2)c1 (configuration not stated) | 8.7% (inactive)
58 | CN1CCN(C(=O)/C(=C/c2ccc(F)cc2)c2ccsc2)CC1 | -3.93% (inactive)
59 | COc1cc(/C=C2\C(=N)N3N=C(S(=O)(=O)CC(C)C)SC3=NC2=O)ccc1OC(=O)c1ccco1 | 0.47% (inactive)
60 | CCS(=O)(=O)C1=NN2C(=N)/C(=C\c3ccc(OC(=O)c4ccco4)c(OC)c3)C(=O)N=C2S1 | 3.16% (inactive)
61 | Cc1cc(C)c(NS(=O)(=O)c2ccc(Cl)c(C(=O)O)c2)c(C)c1 | -6.92% (inactive)
62 | O=C(NCCCNc1ccc([N+](=O)[O-])cc1)C(F)(F)F | -6.92% (inactive)
63 | CCn1c(COc2ccc(OC)cc2)nnc1SCc1nc2ccccc2c(=O)[nH]1 | -7.06% (inactive)
64 | Cc1oc(-c2cccc(C(F)(F)F)c2)nc1CN1CCN(c2ccccn2)CC1 | 63.4% (inactive)
65 | CCN(CC)c1ccc(/C=N\N2CCN(Cc3ccc(C)cc3)CC2)cc1 | 38% (inactive)
66 | O=C(NC(=S)NNC(=O)c1cc2ccccc2cc1O)c1ccco1 | 2.19% (inactive)

Row | SMILES | inhibition
67 | COc1ccc(C(=O)NC(=S)NNC(=O)c2ccco2)cc1 | 70.2% (inactive)
68 | CCOc1ccc(/C=N/NC(=O)C(C)N(c2ccc(OC)cc2)S(C)(=O)=O)cc1 (configuration not stated) | -10.4% (inactive)
69 | Cc1ccc(N(CCC#N)C(=O)COC(=O)c2nc3nc(C)cc(C)n3n2)cc1 | -2.21% (inactive)
70 | Cc1nc(N2CCN(c3ccccn3)CC2)c2c(C)c(C(=O)N3CCN(c4cccc(Cl)c4)CC3)sc2n1 | 60.4% (inactive)
71 | Cc1nc(N2CCN(c3ccccn3)CC2)c2c(C)c(C(=O)N3CCN(c4ccccc4F)CC3)sc2n1 | 61.9% (inactive)
72 | CCCC(=O)Nc1nc2ccc(C(=O)OCC)cc2s1 | -1.4% (inactive)
73 | O=C(CN1C(=O)C2CCCCC2C1=O)OCn1nnc2ccccc2c1=O (configuration not stated) | 2.65% (inactive)
74 | O=C(CNC(=O)C1CCCCC1)OCn1nnc2ccccc2c1=O | 12.9% (inactive)
75 | COc1ccc(C)cc1NC(=O)CCCN1C(=O)CN(C)C1=O | 4.23% (inactive)
76 | CCN1CCN(C(=O)c2ccc(N3CC4CC(C3)c3cccc(=O)n3C4)c([N+](=O)[O-])c2)CC1 (configuration not stated) | 2.16% (inactive)
77 | Cc1ccc(CNC(=O)c2ccc(S(=O)(=O)N(C)C)cc2)n1C | 3.61% (inactive)
78 | COC(=O)c1c(NC(=O)c2ccccc2)sc2c1CC(C)(C)NC2(C)C | -11.2% (inactive)
79 | CC1(C)Cc2c(sc(NC(=O)c3ccc(C(=O)c4ccccc4)cc3)c2C#N)C(C)(C)N1 | 2.99% (inactive)
80 | COc1ccc(C2Nc3ccccc3C(=O)N2c2ccc(C)cc2)cc1COc1ccccn1 (configuration not stated) | -5.39% (inactive)
81 | Cc1ccc(C)c(S(=O)(=O)N2CCN(CC(=O)Nc3cc(C)on3)CC2)c1 | 1.82% (inactive)
82 | O=C(N/N=C/c1ccc[nH]1)c1cccc(Br)c1 | 47% (inactive)
83 | O=C(N/N=C/c1ccc[nH]1)c1cccnc1 | -9.86% (inactive)
84 | COc1ccc(CCNC(=O)C2CCCN2S(=O)(=O)c2ccc(F)cc2)cc1OC (configuration not stated) | 0.4% (inactive)
85 | O=C(CN(Cc1ccco1)C(=O)Cn1nnc(-c2cccs2)n1)NCc1ccccc1 | 4.1% (inactive)
86 | COC/C=C/C1=CC2=CC(=O)C(C)(OC(=O)c3cnc4ccccc4n3)C(=O)C2=CN1c1ccc(CO)cc1 (configuration not stated) | 3.29% (inactive)
87 | O=C(c1ccc2c(=O)n(Cc3ccccc3)c(=S)[nH]c2c1)N1CCCC1 | -3.86% (inactive)
